Laboratory results as given in PubChem BioAssay AID977622 (Broad Institute, 2014).
Screen size: about 1,900 compounds; fewer than 10 were called active. About 39% were inconclusive and are not listed.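 Rule for the calls: active = Green signal of the normal strain falls at least twice as much as red signal of the resistant mutant, with overall culture growth loss under a set limit; inconclusive = no clear call, values can overlap the other calls; inactive = the rest.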 Only a sample is shown.

Experiments:
[1] = wild-type E. coli growth inhibition versus h38 humanized strain – h38 mutant RFP, wild-type GFP, cherry-pick, dose response (AID 977622); conditions: 24 h; activity change: E. coli mixed culture, total growth OD600 at 50 uM, at 50 µM; E. coli WT ribosome GFP fluorescence, mixed culture, at 50 µM (top of the series)
[2] = test system: E. coli h38 humanized mutant ribosome RFP fluorescence, mixed culture, 24 h; assay: as above; conditions: h38 mutant RFP at 50 uM; at 50 µM

Row | Structure (SMILES) | activity change [1] | outcome [1] | activity change [2]
1 | c1ccc(SCc2nc3ccccc3s2)nc1 | -3.53% | inactive | 8.07%
2 | Cc1ccc(NS(=O)(=O)c2ccc3c(c2)CCC(=O)N3)cc1C | -8.95% | inactive | -10.9%
3 | O=C(Nc1cccc(F)c1)N1C[C@@H]2[C@H](c3ccccc31)[C@H](CO)N2C(=O)Cc1ccccn1 | 4.66% | inactive | -3.32%
4 | COc1ccc(-c2cc(C(=O)Nc3ccc(C(N)=O)cc3)c3ccccc3n2)cc1OC | 8% | inactive | -4.25%
5 | N#Cc1ccc(-c2ccc(C3[C@H]4CNC[C@@H]3N4S(=O)(=O)c3ccc(-c4ccccc4)cc3)cc2)cc1 (stereo partly drawn) | -54.5% | inactive | 244%
6 | Nc1ccc(C(=O)OCCCc2nc3cc4ccccc4cc3[nH]2)cc1 | 3.79% | inactive | 0.364%
7 | O=C(NCc1nc2ccccc2[nH]1)c1ccc(S(=O)(=O)N2CCCC2)cc1 | -24.9% | inactive | 2.82%
8 | CC[n+]1c(C)cc2c(sc3ccccc32)c1C | -0.26% | inactive | -7%
9 | COc1ccccc1NC(=O)CSc1ncc(CO)n1Cc1ccc(F)cc1 | -27.8% | inactive | -17.1%
10 | CSc1ccc(CN(C)C(=O)C(c2ccccc2)c2ccccc2)cc1 | -21.9% | inactive | -20.3%
11 | O=C(Nc1ccc(C(=O)Nc2ccccc2Cl)cc1)c1cccnc1 | -26.4% | inactive | -26%
12 | COC(=O)c1ccc(CCc2cc(O)c(Br)cc2O)cc1 | -52.8% | inactive | 27.3%
13 | O=C(Nc1ccc(C(=O)c2ccccc2)cc1)c1ccccc1 | -40.2% | inactive | -22.1%
14 | OC[C@H]1[C@H](c2ccc(-c3ccc(F)cc3)cc2)[C@@H]2CN(Cc3ccncc3)CCCCN12 | -3.55% | inactive | -17.5%
15 | O=C(NCCCn1ccnc1)c1sc2cc([N+](=O)[O-])ccc2c1Cl | -6% | inactive | -1.75%
16 | CCC1(CC)NC(=O)N(CC(=O)N2N=C(c3ccc(Cl)cc3)CC2c2ccco2)C1=O (stereo not drawn) | -19.3% | inactive | -38.4%
17 | O=C(COc1cccc2c1CCN(Cc1ccccc1F)C2=O)N1CCCCC1 | -32.1% | inactive | 
18 | O=C(Nc1cccc(S(=O)(=O)c2cccc(NC(=O)C3CC3)c2)c1)C1CC1 | -38.1% | inactive | 4.96%
19 | O=S(=O)(Cc1ccccc1)N1CCCCN2[C@@H](CO)[C@@H](c3ccc(-c4cccnc4)cc3)[C@@H]2C1 | -6.81% | inactive | 16.2%
20 | Cc1noc(C)c1NC(=O)Nc1ccc2c(c1)C(=O)N([C@@H](C)CO)C[C@@H](C)[C@@H](CN(C)C(=O)Nc1ccc3c(c1)OCO3)OCCCC[C@@H](C)O2 | -2.53% | inactive | 20.3%
21 | Fc1ccc(-c2nc3c(Cl)cc(C(F)(F)F)cn3c2Cc2ccsc2)cc1 | -5.9% | inactive | 5.92%
22 | COC(=O)CN1C(=S)N(c2ccc(F)cc2)C(=O)C1CC(=O)Nc1ccc(OC)cc1 (stereo not drawn) | -4.61% | inactive | 9.32%
23 | CCOc1ccc(C(C)=O)cc1CN1C(=O)NC2(CCCCCCC2)C1=O | -23.9% | inactive | -21%
24 | O=C(c1ccc2c3c(cccc13)CC2)N1CCN(c2ncccn2)CC1 | -3.01% | inactive | -11.5%

Row | Structure (SMILES) | activity change [1] | outcome [1] | activity change [2]
25 | Cc1ccc(NC(=O)CN(C)S(=O)(=O)c2cccc3cccnc23)cc1F | -37.4% | inactive | -40.8%
26 | O=c1[nH]c2cc([N+](=O)[O-])ccc2c2ccccc12 | 4.42% | inactive | 
27 | COC(=O)c1cc2c(c3c4cc(F)ccc4n(S(=O)(=O)c4cccc(C)c4)c13)C(=O)N(Cc1ccco1)C2 | -11.5% | inactive | 17.4%
28 | O=C(Cc1ccc(Cl)cc1)c1ccc(O)cc1 | -1.58% | inactive | 
29 | Cc1ccc(Cc2c(-c3ccc(C#N)cc3)nc3ccc(Br)cn23)cc1 | 2.82% | inactive | -11%
30 | O=c1c2ccccc2cnn1Cc1n[nH]c(=S)n1C1CC2CCC1C2 (stereo not drawn) | -3.34% | inactive | -28.9%
31 | Cc1cccc(-c2ccc([C@H]3[C@H](CO)N4CCCCN(S(=O)(=O)c5ccccc5C)C[C@@H]34)cc2)c1 | 4.65% | inactive | 11.4%
32 | Nc1ccc2nc(-c3ccc(Cl)cc3)[nH]c2c1 |  | inactive | -11.3%
33 | CS(=O)(=O)N1CC2CCCN2c2ccc(C(F)(F)F)cc21 (stereo not drawn) | -10.4% | inactive | 2.53%
34 | Cc1ccc(C)c(N(CC(=O)NC2CCCC2)C(=O)c2oc(C(C)(C)C)cc2C)c1 | -14.2% | inactive | 21%
35 | COc1cc2ccccc2cc1C(=O)NC1CCCCC1 | -0.887% | inactive | 
36 | COCCCNC(=O)c1ccc(-c2nc3ccccc3nc2-c2ccccc2)cc1 | -2.27% | inactive | 8.8%
37 | Cc1ccc(NC(=O)CCCSc2ccccc2)cc1S(=O)(=O)N1CCOCC1 | 7.64% | inactive | 4.8%
38 | NC(=O)c1cc(C(=O)c2ccc(Cl)cc2)c[nH]1 | -13.1% | inactive | 0.863%
39 | Cc1noc(C)c1NC(=O)Nc1ccc2c(c1)C(=O)N([C@@H](C)CO)C[C@H](C)[C@@H](CN(C)C(=O)Nc1ccc3c(c1)OCO3)OCCCC[C@H](C)O2 | -13.3% | inactive | 7.1%
40 | O=C(c1ccccc1)N(c1ccccc1)c1nccc2ccccc12 | -7.9% | inactive | 31.1%
41 | Cc1ccc(S(=O)(=O)Nc2ccccc2CNc2cccc(C)n2)cc1 | -17.7% | inactive | 
42 | CCC(C(=O)Nc1ccsc1C(=O)OC)c1ccccc1 (stereo not drawn) | -5.91% | inactive | 40.7%
43 | CCOc1ccc(-c2nc(-c3cccs3)c(CC(=O)O)s2)cc1OC | -21.4% | inactive | -8.71%
44 | COc1ccc(NS(=O)(=O)c2ccc(Cl)c(NC(=O)c3ccccc3F)c2)cc1 | -40% | inactive | -6.96%
45 | Cc1noc(C)c1NC(=O)Nc1ccc2c(c1)C(=O)N([C@@H](C)CO)C[C@@H](C)[C@H](CN(C)C(=O)Nc1ccc3c(c1)OCO3)OCCCC[C@H](C)O2 | -12.5% | inactive | -3.87%
46 | COc1cc(-c2ccc(N3C(c4ccsc4)=Cc4ccc(F)cc4C3c3c[nH]c4ccc(C#N)cc34)cc2)cc(OC)c1OC (stereo not drawn) | 7.16% | inactive | 8.77%
47 | c1ccc2c(c1)CSc1ccccc1N2 | -5.5% | inactive | -11.4%
48 | CC(C)=C(c1ccc(Cl)cc1)c1c(N)ncnc1N | -10.9% | inactive | -21.6%
